# Measurements reported in the supplement of paper PMC6555819.
# Tests used:
# Experiment in all cases: PBM binding z-score (relative to random genomic background probes); higher = stronger binding; sequences stand for … in GC…GCGATTGACAGCGTAGAATGAAGG
# [1] = tested on: FXR:RXRa (NR concentration 270 nM, RXRa partner concentration 90 nM)
# Method in brief: (§1)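 Probes were double-stranded and carried 34-nt variable regions with direct-repeat seeds, single-nucleotide variants, half-site ablations and random human genomic background sequences, printed on custom Agilent 4×180K protein-binding microarrays. Arrays were incubated 1 h with ligand-free nuclear receptor dimers in PBS pH 7.4, 2% milk, 0.02% Triton X-100, 1 mM DTT, 0.2 mg/mL BSA and 0.4 mg/ml salmon testes DNA. Antibodies against each partner (one per run) detected binding, and scanned fluorescence was regression-normalized. Binding z-scores use the random background probes as reference.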
# [2] = tested on: LXRa:RXRa (NR concentration 270 nM, RXRa partner concentration 90 nM)
# Method in brief: as §1
# [3] = tested on: LXRa homodimer (NR concentration 270 nM)
# Method in brief: as §1
# [4] = tested on: LXRb:RXRa (NR concentration 270 nM, RXRa partner concentration 90 nM)
# Method in brief: as §1
# [5] = tested on: LXRb homodimer (NR concentration 270 nM)
# Method in brief: as §1
# [6] = tested on: PPARa:RXRa (NR concentration 270 nM, RXRa partner concentration 90 nM)
# Method in brief: as §1
# [7] = tested on: PPARg:RXRa (NR concentration 180 nM, RXRa partner concentration 90 nM)
# Method in brief: as §1
# [8] = tested on: PPARg:RXRa 270nM:90nM, anti-RXR (NR concentration 270 nM, RXRa partner concentration 90 nM)
# Method in brief: as §1
# [9] = tested on: PPARg:RXRa 30nM:10nM, anti-RXR (NR concentration 30 nM, RXRa partner concentration 10 nM)
# Method in brief: as §1
# [10] = tested on: PPARg:RXRa 90nM:30nM, anti-RXR (NR concentration 90 nM, RXRa partner concentration 30 nM)
# Method in brief: as §1
# [11] = tested on: PPARg:RXRa DBDmut IVT, anti-RXR (DBD mutation: RXRa K156A/R161A, NR concentration 270 nM, RXRa partner concentration 90 nM)
# Method in brief: as §1
# [12] = tested on: PPARg:RXRa IVT, anti-PPARg (NR concentration 270 nM, RXRa partner concentration 90 nM)
# Method in brief: as §1
# [13] = tested on: PPARg DBDmut:RXRa IVT, anti-PPARg (DBD mutation: PPARg1 K132A/R137A, NR concentration 270 nM, RXRa partner concentration 90 nM)
# Method in brief: as §1
# [14] = tested on: PPARg DBDmut IVT, anti-PPARg (DBD mutation: PPARg1 K132A/R137A, NR concentration 270 nM)
# Method in brief: as §1
# [15] = tested on: PPARg homodimer (NR concentration 180 nM)
# Method in brief: as §1
# [16] = tested on: PXR:RXRa (NR concentration 270 nM, RXRa partner concentration 90 nM)
# Method in brief: as §1
# [17] = tested on: PXR homodimer (NR concentration 270 nM)
# Method in brief: as §1
# [18] = tested on: RARa:RXR (NR concentration 270 nM, RXRa partner concentration 90 nM)
# Method in brief: as §1
# [19] = tested on: RARa homodimer (NR concentration 270 nM)
# Method in brief: as §1
# [20] = tested on: RARb:RXRa (NR concentration 270 nM, RXRa partner concentration 90 nM)
# Method in brief: as §1
Sequence,PBM binding z-score [1],PBM binding z-score [2],PBM binding z-score [3],PBM binding z-score [4],PBM binding z-score [5],PBM binding z-score [6],PBM binding z-score [7],PBM binding z-score [8],PBM binding z-score [9],PBM binding z-score [10],PBM binding z-score [11],PBM binding z-score [12],PBM binding z-score [13],PBM binding z-score [14],PBM binding z-score [15],PBM binding z-score [16],PBM binding z-score [17],PBM binding z-score [18],PBM binding z-score [19],PBM binding z-score [20]
CGTCCAAGGTCAATGCTAGGTCAGCGAAAGCATT,6.63,5.79,2.77,4.08,1.43,5.16,4.44,4.73,1.24,3.25,3.48,4.11,0.86,0.428,7.14,4.98,1.31,6.26,1.36,5.17
TCTTATAGGTAAATGCTAGGTGAAAGTCCGATCT,1.33,1.6,0.477,1.11,0.669,1.27,0.531,2.5,3.79,3.41,3.93,2.62,1.31,1.13,1.1,0.946,0.588,1.4,1.65,0.769
CGTCCAAAGTCATAGGAGGTCAGTGAAGACAGAT,2.25,4.11,1.4,2.44,0.026,2.82,0.638,0.912,-0.0337,0.296,0.497,1.53,0.0341,0.213,1.59,3.35,1.12,2.86,1.34,2.7
TCAGACAAGTGAAGGTAACTCAGGTACGCAGTCG,0.55,1.36,-0.177,0.561,-0.499,0.902,0.548,2.26,3.99,2.94,2.07,0.111,0.0158,-0.174,-0.105,0.509,-0.105,0.807,-0.0772,0.197
AGAAAGAGGGCACGCTGAGTTGATAGCAGAGTAG,1.1,1.24,-0.317,0.624,-0.685,2.59,1.83,1.95,0.315,1.09,3.25,3.07,0.171,-0.413,0.723,1.85,-0.108,1.27,-0.166,2.74
CCTAGCAGGCCAATCTGGGTCACTCCAGGCTTGA,0.645,1.09,-0.166,0.329,-1.31,2.6,1.99,2.05,-0.235,1.03,4.25,4.76,-0.633,-1.01,0.639,0.543,-0.635,0.754,-0.716,1.48
TTGAGTAGGTTAGGGGCATTCAGAATGGCGTCGA,0.794,0.55,0.331,1.42,1.36,1.84,1.34,2.8,1.58,2.25,3.21,2.8,0.225,0.781,1.61,0.703,1.3,0.894,1.42,1.42
CTCGAAAGGTCGGCTGAGGTGAGTATACGGATAA,3.7,2.47,-0.364,1.86,-0.336,3.62,0.965,2.18,0.306,1.12,-0.0166,1,-0.0144,-0.891,1.16,4.09,-0.42,3.02,-0.275,3.56
ATCTCTAGGTAACCAAGTTTAGTGAATGCCGAAC,0.39,0.24,0.318,0.275,0.481,0.803,0.412,0.529,0.254,0.616,3.62,2.79,0.887,1.75,0.787,0.564,0.333,0.55,1.08,0.627
GATACAGGTTCAGCTAGAGGCCAGAGTATGGAAA,0.427,0.656,-0.157,0.305,-0.537,1.29,0.495,0.117,-0.177,-0.176,-0.632,-0.397,-0.984,-1,0.61,1.19,-0.0373,1.64,0.321,1.35
CGTCCAGGGTCATAGGAGGTCAGTGAAGACAGAT,7.36,7.25,2.83,6.26,0.185,5.85,5.65,5.78,2.38,4.63,1.75,3.92,0.473,-0.113,4.96,6.84,2.73,6.61,2.39,4.79
ATCTCTAGGTAAAGATAGTTCAGCGAATGCAAAT,0.212,4.41,0.481,0.836,0.431,0.777,0.334,0.42,0.395,0.368,2.37,1.47,0.72,1.31,0.488,0.995,0.643,0.739,1.34,0.964
CGTCCAAGGTGATAGGAGGTCAGTGAAGACAGAT,1.74,2.85,0.6,1.86,-0.299,2.71,1.06,1.49,0.0813,0.512,1.37,2.78,0.0253,0.186,1.91,3.57,0.47,2.31,0.367,2.85
CCTATTAGTTGACCATAAGGGCGACCGAAGCTCG,0.484,0.482,0.301,0.554,0.545,0.197,0.29,0.138,-0.288,0.134,0.603,0.201,-0.102,0.933,2.13,0.235,0.541,0.509,1.68,0.951
CCTACTGGGCCATCAGGTCATTCATATCAACGTT,1.41,1.28,1.89,1.61,-0.0742,2.72,2.7,3.47,1.16,2.86,4.57,4.74,0.597,0.12,1.48,1.73,1.07,1.96,0.469,2.01
CCTATTACTTGACCATAAGGGCAACCGAAGCTCG,1.19,0.716,0.834,1.06,1.31,0.711,0.8,0.339,0.281,0.247,0.621,0.836,0.25,1.09,1.41,0.749,1.2,1.05,2.03,1.61
ACTATTACTTGACTTAGGGCAACCGATACGACGC,0.391,0.445,1.02,0.691,1.56,0.231,1.19,0.283,0.727,0.716,0.692,0.81,1.57,1.96,1.24,0.284,0.533,0.623,1.42,0.876
ATCTCCAGGTAACAAGTTCAGTGAAAGAGAGGAC,1.08,1.37,0.906,0.805,1.22,0.983,0.944,1.21,0.66,0.891,0.841,1.17,1.63,1.37,1.7,1.73,2.04,1.05,1.49,1.76
TCTTGTAGATCAATAGGGGTTAAGAAAGTGCGCT,1.29,4.13,0.187,2.93,0.868,2.7,0.337,2.1,2.94,2.42,2.59,1.26,1.26,1.11,1.01,3.87,0.265,2.8,0.509,1.2
CATAGAGGGTCAGCTAGGCCAGAGTAGGGACGGC,3.11,2.04,-0.237,1.37,0.495,3.45,2.23,2.06,0.47,1.23,1.42,2.21,0.395,0.25,1.26,1.2,-0.122,1.9,-0.0533,3.82
AATACAGGGTCATCGTAGGCCAGAATACGCACAG,7.14,6.31,2.07,4.74,1.07,5.64,6.6,5.68,2.64,4.45,2.86,4.2,1.53,0.878,1.87,4.6,0.787,4.56,1.11,4.31
TCATATAGGTAAACAGGTGAAAGTTCGTAAGTTA,1.01,1.3,1.04,1.4,-0.228,4.15,7.28,6.52,5.93,7.06,4.94,5.28,1.8,1.15,1.88,2.07,2.12,2.61,2.02,1.25
GGAACTAGGGCAAGTTGATAGCAGAGTTTGATGG,0.0855,0.0269,0.0494,-0.0975,-0.374,2.15,3.63,3.21,1.12,2.57,7.19,6.86,0.964,0.266,0.42,0.0404,0.803,-0.0697,-0.11,1.69
GCTTACGGGTCAAAGGTTTTAGCATGAATAGAAT,6.63,4.06,0.0126,4.17,0.372,5.95,9.13,7.88,6.54,8.43,4.96,5.14,1.91,1.07,3.2,4.06,0.129,5.58,0.298,3.98
TAGCCTAGGTCATTCAGCGGCCAGTATAGAAAGC,5.03,3.68,1.04,2.68,0.455,3.72,2.09,2.21,0.564,1.12,1.69,2.65,0.127,-0.00854,2.11,1.94,-0.494,3.02,-0.474,3.92
CTTACAGGGTCAGCTAGGCCAGAGTAGGGACGGC,4.5,2.83,-0.519,2.04,-0.147,4.25,2.76,3.24,0.782,2.02,2,2.59,-0.146,-0.1,0.148,1.88,-0.368,2.75,0.0802,4.04
TCTAGTTGGTCACGGAGGTCACATACGACGGGTA,3.08,3.35,2.47,3.46,0.637,3.93,3.1,3.94,3.8,3.63,2.69,4.21,1.22,1.14,2.46,4.38,1.7,4.13,1.16,3.84
ATTATTAGTTGACTTAGGGCAACCGATACGACGC,0.735,0.64,1.16,0.949,1.32,0.727,1.09,0.586,0.719,0.975,0.113,0.899,2.01,2.21,2.16,1.14,1.53,0.95,2.43,1.12
